Bioassay records from PubChem.
Only some compounds are listed: those with a hit (about 3.3% of all), similar ones and a draw of the others.
PI4K2A inh: inhibitors of human PI4K2A; Q9BTU6; 420,000 compounds, 0.13% hits; activity change, negative = inhibition, % at 76.9 µM; purified PI4K2A, ADP-Glo luminescence, 1 h; hits give low values; in the data active means activity change below about -50%; inconclusive means mostly about -30% to -49%;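 further: -100% = wells without enzyme as full effect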
Target sequence (Q9BTU6 whole entry, looked up): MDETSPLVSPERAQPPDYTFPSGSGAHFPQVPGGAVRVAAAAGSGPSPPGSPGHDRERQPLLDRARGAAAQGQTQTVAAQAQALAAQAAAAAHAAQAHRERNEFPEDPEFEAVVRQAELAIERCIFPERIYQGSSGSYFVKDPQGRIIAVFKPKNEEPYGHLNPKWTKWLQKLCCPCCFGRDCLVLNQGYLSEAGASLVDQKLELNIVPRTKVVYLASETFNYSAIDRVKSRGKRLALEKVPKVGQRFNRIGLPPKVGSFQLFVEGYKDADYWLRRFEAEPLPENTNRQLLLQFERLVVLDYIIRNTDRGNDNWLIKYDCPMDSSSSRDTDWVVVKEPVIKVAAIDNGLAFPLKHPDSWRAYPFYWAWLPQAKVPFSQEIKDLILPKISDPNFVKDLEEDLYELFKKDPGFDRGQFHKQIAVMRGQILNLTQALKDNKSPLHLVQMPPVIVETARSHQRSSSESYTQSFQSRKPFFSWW
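ADP-Glo luminescence measured ADP generated by PI4K2A enzyme (4 ug/mL before mixing) with 1.2 mM PI substrate (pre-mix) and 300 microM ATP (pre-mix). Tris pH7.5 buffer with MgCl2, Triton X-100; 1 h reaction at ambient temperature.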
PI5P4K alpha inh: inhibitors of human PI5P4K alpha. P48426. PI5P4Kalpha enzyme, ADP-Glo luminescence, 60 min; hits give low values. max response, %. 330,000 compounds, 1.2% hits; active means max response of -50% or lower; inconclusive means between -30% and -50%; inactive means -30% or higher; further: value at the top dose of about 77 µM; on the % scale 0 is the no-effect control and ±100 the full control effect
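Luminescence from ADP-Glo served as readout of PI5P4Kalpha activity in a qHTS format. Reaction: enzyme, substrate, compound, ATP at 5 microM final, 60 min at RT.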
DRD3 agonist: activates the human D3 dopamine receptor; max activation, %; 410,000 compounds, 0.58% hits; D3R DiscoveRx beta-arrestin cells, luminescence, 90 min; P35462; in the data active means max activation above about 30%; further: 0% is about no effect
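Agonist-mode cell screen: cells plated at 1500/well and incubated overnight at 37 °C, then exposed to library compounds for 90 min at 37 °C. Detection reagent was added for 30–60 min at room temperature, and luminescence was read.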
LDHA inh: blocks human lactate dehydrogenase A | activity change, % (values are at about 110 or 230 µM) | 480,000 compounds, 0.15% hits | purified LDHA, NADH/diaphorase-resazurin fluorescence; hits give low values | P00338; in the data active means activity change below about -30%; inconclusive means mostly about -25% to -30%;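 further: plate controls were DMSO wells for no effect and wells without enzyme for full effect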
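Resorufin fluorescence (ex540/em590), read at 0 and 20 min after diaphorase/resazurin addition, reports the NADH left after a 5 min room-temperature reaction of 2 nM human LDH5 with 0.06 mM NADH and 0.2 mM pyruvate.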
D3 antag: antagonists of human D3 dopamine receptor. D3R cells, DiscoveRx beta-arrestin luminescence, antagonist mode; hits give low values. max response, negative = inhibition, %. 360,000 compounds, 2.5% hits. AID 652054; in the data active means max response below about -50%; inconclusive means no clear call, values can overlap the other calls; further: on the % scale 0 is the no-effect control and ±100 the full control effect
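Cells plated overnight at 1500 cells/well, then exposed to library compounds with dopamine controls for 90 minutes at 37 degrees C. DiscoveRx reagent added for 30–60 minutes at room temperature; luminescence read, quantitative HTS format.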
Starred values were filed as active, the others as inactive; ? = inconclusive; . = no result shown.

SMILES	PI4K2A inh	PI5P4K alpha inh	DRD3 agonist	LDHA inh	D3 antag
CCNc1nc(-c2ccc3[nH]c(=O)oc3c2)cs1	.	.	.	5	.
CC(C)CC1OC(C(C)C)Cc2[nH]c(=S)[nH]c(=O)c21 (stereo not given)	3	-11	-4	-4	-51*
S=C(NC1CCCCC1)NC1CC2CCC(C1)N2Cc1ccccc1 (stereo not given)	-1	2	-18	-8	-79*
O=C(NCCCNC1CCCCC1)c1ccc(/C=N/O)nc1	-2	2	-24	2	-60*
O=C(O)c1ccccc1C(=O)c1cc(Cl)ccc1Cl	.	.	.	-1	.
COc1cc([C@@H]2OC[C@@H]3[C@H]2CO[C@@H]3c2ccc3c(c2)OCO3)ccc1O	0	2	3	1	6
Cc1cc(Br)ccc1-n1cccc1C=O	.	.	.	8	.
O=C(N/N=C/c1ccc[nH]1)c1sc2ccccc2c1Cl	-3	.	-30	-2	-65*
C=CCn1c(SCC(=O)c2ccc(O)c(O)c2)nnc1-c1ccc(OC)cc1	-8	-51*	-2	1	-9
Cc1cccc(-c2ocnc2C(=O)Nc2ccc(Cl)cc2C)c1	.	.	.	-5	.
Cc1ccc(-n2nc3c(c2NC(=O)c2cccs2)CS(=O)(=O)C3)cc1C	-3	0	-13	2	-66*
O=C(Nc1ccccc1)Nc1ccc(O)c2ccccc12	-27	-52*	-14	14	-19
COc1ccc(C(=O)CCl)cc1Cl	.	.	.	2	.
N#CCSc1nnc(N)s1	9	-7	2	-9	19
CCC1C(=O)C(C)(C)C(=O)OC1c1ccc([N+](=O)[O-])cc1 (stereo not given)	6	0	-6	-2	-28
CCCn1nnc(NC(=O)c2ccc(-c3cccc(Cl)c3)o2)n1	-14	3	-6	-4	11
COC(=O)c1ccc(CN2CCCC(CO)(Cc3ccc(F)cc3F)C2)cc1 (stereo not given)	-1	4	-18	1	-96*
CCc1ccc(N2CCN(C(=O)c3cc4cc([N+](=O)[O-])ccc4oc3=O)CC2)cc1	.	.	.	-6	.
O=c1cc(-c2ccc(O)cc2)oc2c(C3O[C@H](CO)[C@@H](O)[C@H](O)[C@H]3O)c(O)cc(O)c12 (stereo not given in full)	-4	-73*	-16	-1	-19
COc1ccccc1C1CCN(Cc2ccccc2)CC1	-3	-10	-24	-4	-116*
O=C(NCCc1c[nH]c2ccccc12)c1ccc(F)cc1	.	.	.	5	.
O=C(NC1CCCC1)c1ccccc1OCc1ccccc1	-4	-7	8	-5	12
O=C(CN1CCN(c2ccccn2)CC1)N1CC(O)CO1 (stereo not given)	2	2	2	-4	3
COc1ccc(CN2C(=O)c3ccc(C(=O)O)cc3C2=O)cc1	3	-63*	2	1	-11
O=C(O)c1ccc2c(c1)C(=O)N(CCc1ccccc1)C2=O	7	-65*	2	-4	0
SMILES	PI4K2A inh	PI5P4K alpha inh	DRD3 agonist	LDHA inh	D3 antag
N#C/C(=C\c1ccc[nH]1)C(=O)Nc1ccccc1[N+](=O)[O-]	-28	-65*	4	-5	1
CCC(C)Cc1c(C)sc2nc(CNc3cccc(C)c3)[nH]c(=O)c12 (stereo not given)	.	.	.	4	.
O=C(NC(c1cccnc1)c1ccc2c(c1)OCO2)C1CCN(CCOc2ccc(Cl)cc2Cl)CC1 (stereo not given)	-8	-5	-14	-4	-69*
O=S(=O)(NCCc1coc(-c2ccc(F)cc2)n1)c1ccccc1	.	.	.	0	.
O=C(c1ccco1)N1CCN(C(=O)c2cccs2)CC1	2	.	-2	-10	-56*
Cc1cc(C)c(NC(=O)COC(=O)c2cccc3c2C(=O)c2ccccc2C3=O)c(C)c1	0	4	32*	6	35
COc1cc(C(=O)N(CCc2ccccc2)C2=CC3CCC(C2)N3C)cc(OC)c1OC (stereo not given)	-2	3	-1	-3	6
CNC(=O)NC(=S)NC(=O)c1ccc(OC)cc1	0	-4	-7	-1	-72*
CCOC1=C2[C@H](c3ccccc3)N(S(=O)(=O)c3ccc(C)cc3)[C@H](C(C)C)[C@H]2n2c(=O)n(-c3ccccc3)c(=O)n2C1	-2	5	-11	-3	-55*
CCCCOC(=O)COc1ccc2c(=O)c(Oc3cccc(C)c3)coc2c1	.	.	.	3	.
COc1ccccc1-c1cc(C(F)(F)F)nc(S(=O)(=O)CCCC(=O)NCc2ccc(F)cc2)n1	20	0	-9	-5	-67*
O=C(Cc1csc(-c2ccccc2)n1)Nc1ccc(C(F)(F)F)cc1	0	19	-1	-3	-56*
COc1ccc(C(=O)C2CCCN(Cc3c[nH]c4ccccc34)C2)c(OC)c1 (stereo not given)	3	6	-13	-5	-96*
COC(=O)[C@]1(C)N[C@H](CN(C)C(=O)Nc2ccc(OC)cc2)[C@@H]2C(=O)N(Cc3ccccc3)C(=O)[C@@H]21	-1	3	34*	4	19
c1cc(CNCC2CCCO2)cs1 (stereo not given)	.	.	.	1	.
CC(C)(C)NC(=O)NC(=O)COC(=O)c1ccc2ccccc2n1	.	.	.	-4	.
CCc1nc(NC(=O)c2nc(-c3ccccc3)oc2C)sc1C	.	.	.	2	.
O=c1[nH]c(=S)[nH]c(-c2ccccc2)c1Cc1c(O)ccc2ccccc12	-3	.	.	.	.
c1ccc(-c2ncc(CN3CCN(c4ccccn4)CC3)[nH]2)cc1	-13	1	-12	-2	-105*
C=CCNC(=O)COC(=O)c1cc(-c2ccc(C)cc2)nc2ccccc12	.	.	.	4	.
O=C(CCN1CCN(c2ccccc2)CC1)N/N=C/c1ccc(O)c(O)c1O	-19	-69*	11	11	3
C(#Cc1ccccc1)CN1CCN(c2ccccn2)CC1	-10	0	-1	-7	?
CCCSc1cc(NCCOC(C)=O)c([N+](=O)[O-])c2nonc12	-2	3	3	-2	4
COc1ccc(CCNCCC(c2ccccc2)c2ccccc2)cc1OC	-4	0	0	0	-29
CCc1ccccc1NC(=O)CN1CCCN(Cc2cccc(OC)c2)S1(=O)=O	.	.	.	-8	.
SMILES	PI4K2A inh	PI5P4K alpha inh	DRD3 agonist	LDHA inh	D3 antag
Cn1c(=O)c2cc(NC(=O)CCc3cccc(Cl)c3)ccc2n1Cc1cccc(C(F)(F)F)c1	-2	1	2	-4	2
COC(=O)C1=C(C)N(CCCCCC(=O)O)C(=O)NC1c1ccccc1 (stereo not given)	1	4	-4	-1	23
C=CCc1ccc(OCCN2CCc3ccccc3C2)c(OC)c1	-4	-8	-16	-12	-75*
CC(/C=C/c1ccco1)=N/NC(=O)Cc1cccs1	-21	-52*	0	-1	?
O=C(CCN1CCN(Cc2ccccc2)CC1)Nc1ccccc1Cl	-3	5	-10	-15	-21
O=C(O)/C=C/C(=O)Nc1cccc2cccnc12	-4	-3	2	-4	2
CC1CCCN(CCCNC(=O)c2ccc3c(c2)N(Cc2cccc(Cl)c2)C(=O)c2ccccc2S3=O)C1 (stereo not given)	3	-10	-10	-6	-117*
